Activity calls are given as the source filed them.
Biological target: NADPH oxidase 2 (Homo sapiens) (UniProt P04839)
Assay: NOX2-dependent H2O2 signal modulators, primary screen, NOX inhibitor project, cell-based, HEK293-NOX2, PMA-stimulated, Amplex Red fluorescence (AID 1159); further: test concentration not given here
Conditions: 45 min, higher = more signal, called active from +8 up or from −8 down

Chain of NADPH oxidase 2 (Homo sapiens) (P04839 whole entry, looked up): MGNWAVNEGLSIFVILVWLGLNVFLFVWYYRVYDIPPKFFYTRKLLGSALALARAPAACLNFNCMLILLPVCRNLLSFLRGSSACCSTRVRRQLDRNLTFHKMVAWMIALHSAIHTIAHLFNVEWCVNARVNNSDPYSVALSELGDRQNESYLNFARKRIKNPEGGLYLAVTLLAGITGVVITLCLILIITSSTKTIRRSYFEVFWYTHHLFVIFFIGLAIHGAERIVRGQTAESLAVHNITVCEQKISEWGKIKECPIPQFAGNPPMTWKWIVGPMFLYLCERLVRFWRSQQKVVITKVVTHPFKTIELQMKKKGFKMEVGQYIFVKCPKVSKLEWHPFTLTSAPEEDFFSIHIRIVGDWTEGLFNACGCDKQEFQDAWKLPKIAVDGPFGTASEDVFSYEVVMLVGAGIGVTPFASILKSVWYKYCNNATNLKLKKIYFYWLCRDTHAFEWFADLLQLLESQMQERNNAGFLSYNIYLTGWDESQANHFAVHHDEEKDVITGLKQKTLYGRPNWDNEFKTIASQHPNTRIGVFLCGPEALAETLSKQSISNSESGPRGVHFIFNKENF

z-score, inactive:
COC(=O)C(CC#Cc1ccc2c(c1)[C@]1(C(=O)N2)[C@H](c2ccc(O)cc2)N2[C@H](c3ccccc3)[C@H](c3ccccc3)OC(=O)[C@H]2[C@@H]1C(=O)N1CCCCCCC1)C(=O)OC 0.953
CC(C)=CCCC(C)=CC(O)C1C=CC2C(=O)N(c3ccccc3)C(=O)C2N1Nc1ccccc1F (stereo not given) -0.199
CN(C)CCCCNC(=O)[C@H]1C[C@H]2C(=O)N[C@@H](CCCC[N+](C)(C)C)C(=O)N2[C@H]1c1ccc(O)cc1 0.622
CN(C)CCCNC(=O)[C@@H]1c2ccccc2C(=O)N(C2CCCCC2)[C@H]1c1ccc(CO)cc1 0.2
CC(C)CNC(=O)[C@@H]1c2ccccc2C(=O)N(C2CCCCC2)[C@H]1c1ccc(CO)cc1 -0.318
O=C1C2C=CC(C(O)c3ccco3)N(Nc3ccccc3)C2C(=O)N1c1ccccc1 (stereo not given) -1.61
COc1ccc([Si](C)(C)[C@@H]2[C@@H](CCn3cc([C@H](O)c4ccccc4)nn3)O[C@]3(C(=O)N(c4ccccc4)c4ccccc43)[C@H]2C)cc1 -0.0239
CCCNC(=O)[C@@]1(Sc2ccc(C)cc2)CC(=O)N(C2CCCCC2)[C@@H]1c1ccc(CO)cc1I 0.82
COC(=O)C(CC#Cc1ccc2c(c1)[C@]1(C(=O)N2)[C@H](C(=O)Nc2nc3ccccc3s2)[C@H]2C(=O)O[C@H](c3ccccc3)[C@H](c3ccccc3)N2[C@@H]1c1ccc(OCCO)cc1)C(=O)OC 1.1
CC(=O)NCCCC[C@@H]1NC(=O)[C@@H]2C[C@H](C(=O)NCCCCCCN)[C@H](c3cccc(OCCO)c3)N2C1=O 0.892
COc1ccc([Si](C)(C)[C@H]2[C@H](CCO)O[C@@]3(C(=O)N(Cc4ccc(N5C(=O)c6ccccc6Oc6ccccc65)cc4)c4ccccc43)[C@@H]2C)cc1 -0.681
CCCCC=C[C@@H](NC(=O)c1ccccc1)c1ccccc1 -0.474
COCCOC(=O)N1C(=O)[C@@]2(c3cc(C#CC4=CCCCC4)ccc31)[C@H](C(=O)N1CCCCCCC1)[C@H]1C(=O)O[C@H](c3ccccc3)[C@H](c3ccccc3)N1[C@@H]2c1ccc(OCCO)cc1 0.983
COCCOC(=O)N1C(=O)[C@@]2(c3cc(C#CCNC(N)=O)ccc31)[C@H](c1ccc(O)cc1)N1[C@H](c3ccccc3)[C@H](c3ccccc3)OC(=O)[C@H]1[C@@H]2C(=O)N1CCN(c2ncccn2)CC1 1.23
COCCOC(=O)N1C(=O)[C@@]2(c3cc(C#CCCO)ccc31)[C@H](c1ccccc1OCCO)N1[C@H](c3ccccc3)[C@H](c3ccccc3)OC(=O)[C@H]1[C@@H]2C(=O)N1CCCCCCC1 0.6
CC(=O)N1CC(C(O)C2C=CC3C(=O)NC(=O)C3N2Nc2ccc(Cl)cc2Cl)c2ccccc21 (stereo not given) -0.849
COc1cc2c(cc1OC)CN(C(=O)[C@@H]1[C@H]3C(=O)O[C@H](c4ccccc4)[C@H](c4ccccc4)N3[C@H](c3ccc(O)cc3)[C@@]13C(=O)Nc1ccc(C#CCCO)cc13)CC2 0.777
NCCCCCNC(=O)[C@H]1C[C@H]2C(=O)N[C@@H](Cc3ccccc3)C(=O)N2[C@H]1c1ccc(O)cc1 0.354
CC(C)OC(=O)CC(=O)CC(O)c1ccc([N+](=O)[O-])cc1 (stereo not given) 0.0696
CCCNC(=O)[C@@]1(C)c2ccccc2C(=O)N(Cc2ccccc2)[C@H]1c1ccc(CO)cc1 -0.703
COC(=O)[C@@]1(Cc2ccc(OC)cc2)[C@H]2c3cc(C(=O)N4CCCC4)n(Cc4cc(C)n(C)n4)c3C[C@H]2CN1C(=O)c1ccccc1 0.755
C=CCC(OC(C)=O)[C@@H]1[C@@H](N(Cc2ccc(-c3cccc(C(F)(F)F)c3)o2)C(=O)c2ccc(C)cc2)c2cc(OCCCO)ccc2N1C(=O)Cc1ccc(OC)cc1 (stereo not given in full) -1.44
CC(=O)n1cc(C(O)C2C=CC3C(=O)N(c4ccccc4)C(=O)C3N2Nc2ccc(C(C)C)cc2)c2ccccc21 (stereo not given) -1.19
C=CCC(OC(C)=O)[C@@H]1[C@@H](N(Cc2ccc(-c3ccccc3)cc2)C(=O)c2ccc(C)cc2)c2cc(OCCCO)ccc2N1C(=O)Cc1ccc2ccccc2c1 (stereo not given in full) -1.68
COc1cc(C(O)C2C=CC3C(=O)N(Cc4ccccc4)C(=O)C3N2n2cnnc2)cc(OC)c1OC (stereo not given) 1.24
COc1ccc(C(=O)Nc2cccc(CN3C(=O)[C@@]4(O[C@@H](CC(=O)N(CCO)Cc5ccccc5)[C@H]([Si](C)(C)c5ccc(OC)cc5)[C@H]4C)c4ccccc43)c2)cc1 0.306
C=CCC(OC(C)=O)[C@@H]1[C@@H](N(Cc2ccc(-c3cccc(C(F)(F)F)c3)o2)C(=O)Cc2ccc(OC)cc2)c2cc(OCCCO)ccc2N1C(=O)Cc1ccc2ccccc2c1 (stereo not given in full) -1.6
CO[C@H]1O[C@H](CO)[C@@H](OC(=O)c2ccc(Br)cc2)[C@@H]2OC(=O)[C@H](Cc3ccccc3)C/C=C/C[C@@H](Cc3ccccc3)C(=O)O[C@@H]12 -4.18
O=C(CS)NCCCCCCNC(=O)[C@@H]1C[C@@H]2C(=O)NCC(=O)N2[C@@H]1c1ccc(O)cc1 0.266
COCCOC(=O)N1C(=O)[C@@]2(c3cc(C#CCNC(N)=O)ccc31)[C@H](c1ccc(OCCO)cc1)N1[C@H](c3ccccc3)[C@H](c3ccccc3)OC(=O)[C@H]1[C@@H]2C(=O)NC[C@H](O)c1ccccc1 2.22
CC(C)C[C@@H]1NC(=O)CNC(=O)[C@@]23C(=O)N[C@@H](Cc4ccccc4)C2[C@H](C)[C@@]2(C)O[C@H]2C3/C=C/C/C=C\CNC1=O (stereo not given in full) 0.217
COCCOC(=O)N1C(=O)[C@@]2(c3cc(C#CC4(O)CCCCCC4)ccc31)[C@H](c1ccc(OCCO)cc1)N1[C@H](c3ccccc3)[C@H](c3ccccc3)OC(=O)[C@H]1[C@@H]2C(=O)Nc1nc2ccccc2s1 0.549
COCCOC(=O)N1C(=O)[C@@]2(c3cc(C#CCC(C(=O)OC)C(=O)OC)ccc31)[C@H](C(=O)NC[C@H](O)c1ccccc1)[C@H]1C(=O)O[C@H](c3ccccc3)[C@H](c3ccccc3)N1[C@@H]2c1ccc(O)cc1 1.71
C=C(C(=O)CC[C@H](OC(=O)c1ccccc1-c1ccccc1C(=O)O)c1ccccc1OCCO)C(C)C 2.97
C=C(C)[C@@H]1CC=C(C(O)C2C=CC3C(=O)N(c4ccccc4)C(=O)C3N2Nc2ccc(C#N)cc2)CC1 (stereo not given in full) -1.94

Reference: PubChem BioAssay
